Experimental data published in PubChem BioAssay AID777 (Sanford-Burnham Center for Chemical Genomics, 2007).
In all, about 96,000 compounds went through this assay and about 19,000 (20%) were called active.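 The calls were made as follows: active = blocking of liver enzyme CYP2C9 beyond about 50% at 5 µM (limit read from the data); inactive = the rest.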 A selection follows.

molecular target: Cytochrome P450 2C9 (Homo sapiens) (UniProt P11712); test: blockers of cytochrome P450 2C9 activity – biochemical, luminescence, ADME assay, primary screen (AID 777); details: CYP2C9 Supersomes, luciferin-H conversion, at 5 µM, stronger effect = higher value
Sequence (P11712 whole entry, looked up): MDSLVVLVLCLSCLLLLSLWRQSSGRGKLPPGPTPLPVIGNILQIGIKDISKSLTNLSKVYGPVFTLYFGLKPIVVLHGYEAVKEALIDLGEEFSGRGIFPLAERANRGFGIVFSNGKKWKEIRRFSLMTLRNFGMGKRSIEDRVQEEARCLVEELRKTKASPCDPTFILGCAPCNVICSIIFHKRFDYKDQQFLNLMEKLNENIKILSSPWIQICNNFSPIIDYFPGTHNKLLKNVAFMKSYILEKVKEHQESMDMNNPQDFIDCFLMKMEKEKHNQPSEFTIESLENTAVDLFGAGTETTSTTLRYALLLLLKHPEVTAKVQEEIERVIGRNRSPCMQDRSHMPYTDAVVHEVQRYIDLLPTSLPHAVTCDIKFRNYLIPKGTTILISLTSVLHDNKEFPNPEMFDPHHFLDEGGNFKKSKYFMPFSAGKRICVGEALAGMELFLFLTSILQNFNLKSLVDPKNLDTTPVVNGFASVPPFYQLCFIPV

inhibition, active:
CC(c1ccccc1)n1c(NCCCn2ccnc2)nc2c1c(=O)[nH]c(=O)n2C (stereo unspecified) 96.2%
Cc1noc(C)c1C(=O)OCC(=O)/C=C1\N(C)c2ccccc2C1(C)C 55.7%
O=C(COC(=O)c1ccc(Oc2ccccc2)cc1)Nc1nnc(-c2ccccc2)o1 89.1%
O=C(CC(Cc1ccccc1)C(=O)O)NCCc1ccc2c(c1)OCO2 (stereo unspecified) 75.5%
O=c1c2ccccc2nc2n1C1(CCCCC1)Cc1ccccc1-2 87.7%
O=C(/C=C/c1ccccc1)N/C(=C/c1ccccc1)C(=O)Nc1ccccc1O 62.7%
COc1ccccc1OCCNc1cc(N2CCOCC2)ccc1[N+](=O)[O-] 55.8%
COc1cccc2cc(C(C)N(CCCN3CCOCC3)C(=O)Nc3ccc(Cl)cc3)oc12 (stereo unspecified) 53.4%
CCOC(=O)C1=C(CC)Nc2ccccc2N=C1NC(=O)c1cccc(S(=O)(=O)N2CCCC2)c1 90.2%
COc1ccccc1-n1cnc2cc(NS(=O)(=O)c3ccccc3)ccc21 82.5%
CCOc1ccc(Nc2nc(Cc3nnc(SCC(=O)c4ccc(C)cc4)o3)cs2)cc1 83.7%
CCCCn1c(=S)[nH]c2cc(S(=O)(=O)N3CCCCC3)ccc21 64.3%
COc1ccc(Cc2nnc(NS(=O)(=O)Cc3ccccc3)s2)cc1 60.3%
CC1CCN(C(NC(=O)c2ccco2)C(=O)c2ccccc2)CC1 (stereo unspecified) 71.6%
COc1ccc(C)cc1S(=O)(=O)NCCc1ccccc1 75.9%
COc1ccc(OC)c(C(=O)CSc2nnc(-c3cccs3)o2)c1 54.4%
CCCCOC(=O)c1ccc(N2C(=O)CC(N3CCN(C/C=C/c4ccccc4)CC3)C2=O)cc1 (stereo unspecified) 60.1%
O=C(CSc1nc2ncccc2[nH]1)Nc1ccc2c(c1)OCCO2 95.5%
COc1ccc2nc(SCC(=O)Nc3c(C)cc(C)cc3C)[nH]c2c1 81.5%
Cc1ccc(-c2noc(CSc3nnc(-c4ccncc4)n3-c3ccc(F)cc3)n2)cc1 70.7%
CCNC(=O)NC(=O)C(C)OC(=O)c1cc(S(=O)(=O)N2CCCCCC2)ccc1OC (stereo unspecified) 98.5%
Nc1ccccc1SCc1cc([N+](=O)[O-])cc2c1OCOC2 53.9%

inhibition, inactive:
CCOc1ccccc1C(=O)NCc1ccco1 -0.6%
CC12CCC(C(=O)N(CCC#N)CCC#N)(CC1=O)C2(C)C (stereo unspecified) -10.7%
CC1=C(C(=O)OCc2ccccc2)C(c2ccco2)n2ncnc2N1 (stereo unspecified) 17.6%
OC(COc1cccc2ccccc12)CN1CCN(c2ccccn2)CC1 (stereo unspecified) 19.3%
CN1C2CCC1/C(=C\c1ccccc1Cl)C(=O)/C2=C\c1ccccc1Cl -79.2%
CCCC(C(=O)NCc1ccco1)N(C(=O)CNS(=O)(=O)c1ccccc1)C1CCCC1 (stereo unspecified) 40.6%
CCOc1ccc(NC(=O)N2CCN(CC)CC2)cc1 -0.2%
COc1ccccc1C(=O)Oc1ccc(N2C(=O)CCC2=O)cc1 -113%
CCOC(=O)N1CCN(Cc2nc3c(c(=O)n(C)c(=O)n3C)n2Cc2ccccc2)CC1 9.9%
c1cc(-c2nn[nH]n2)ccc1CN1CCCCC1 -10.5%
CC(C)(C)n1nnnc1C(c1ccc(F)cc1)N1CCN(Cc2ccc3c(c2)OCO3)CC1 (stereo unspecified) 30.9%
CC(=O)Nc1nc(C)c(Cc2ccccc2)c(=O)[nH]1 -0.9%
CCC(=NC1CC(C)(C)NC(C)(C)C1)C1=C(O)CC(C)(C)CC1=O 13.4%
Cc1[nH][nH]c(=O)c1C(c1ccc(-c2ccc(Cl)cc2)o1)c1c(C)[nH][nH]c1=O 22.5%
COc1ccc(NC(=O)C2CCCN(S(=O)(=O)c3cccc4cccnc34)C2)cc1 (stereo unspecified) -49.2%
CCOC(=O)c1cc(NC(=O)c2ccc(Cl)cc2)c(=O)oc1-c1ccccc1 -22.2%
N#Cc1ccc(CSc2nnc(-c3ccccn3)n2-c2ccc(Cl)cc2)cc1 7.5%
CC1(C)Cc2ccccc2-c2nc(CN3CCOCC3)[nH]c(=O)c21 15.5%
CC(=O)c1cccc(NC(=O)Nc2ccc(C)cc2)c1 17.7%
CCc1nc(N2CCN(c3nc(C)cc(C)n3)CC2)c2oc3ccccc3c2n1 11.3%
C=CCn1c(COc2ccccc2F)nnc1SCC(=O)N1CC(=O)Nc2ccccc21 12.5%
C=CC[n+]1c(-c2ccc(C)cc2)csc1NNC(=O)Nc1ccccc1 8.5%
CCN1CCc2c(C#N)c(NCc3ccccc3)nc(NCCO)c2C1 35.5%
CCCCC(=O)Nc1ccc(C(=O)NCCCn2ccnc2)cc1 33.7%
COc1cccc(C(=O)Nc2ccc(NC(=O)c3ccco3)cn2)c1 23.4%
O=C(C1CCN(S(=O)(=O)c2cccs2)CC1)N1CCCCCC1 34.9%
CCCCNc1nc2ccccc2nc1NS(=O)(=O)c1cccs1 32.1%
C/C(=C\C(=O)c1ccc(Br)cc1)N1CCCCC1 2.1%
COc1ccccc1OCCOc1ccc(/C=N/n2cnnc2)cc1 44.5%
CCSc1nc(=S)n(CC)c(C)c1C(C)=O -26.9%
CCC1(C)Cc2c(sc3nnn(CC(=O)Nc4ccc(Cl)cc4)c(=O)c23)CO1 (stereo unspecified) 49.3%
Cc1nc(CNS(=O)(=O)c2cccnc2)cs1 8.8%
CCOC(=O)C1CCCN(C(=O)c2cncc(Br)c2)C1 (stereo unspecified) 33.3%
CCOc1ccc(-c2nc(C)sc2CC(=O)O)cc1 -0.3%
COCC(C)N=CC1=C(O)CC(C)(C)CC1=O (stereo unspecified) -5.7%
C[N+]1(CCNC(=O)/C=N/O)CCCCC1 5.6%
Cc1oc2nc(SCC(=O)Nc3ccc(S(N)(=O)=O)cc3)nc(NC(=O)c3ccccc3)c2c1C 15%
C=CCNc1nnc(C)c2ccccc12 -15.2%
COc1ccc(OC)c(C2N(c3ccccn3)C(=O)C3CCCN32)c1 (stereo unspecified) 10.9%
CCCCNC(=O)C(=O)c1ccccc1NC(C)=O 15.4%
O=S(=O)(NCc1ccccn1)c1ccc(Br)s1 -3.5%
CCOc1ccc2[nH]c(=O)c(CN(Cc3nnnn3Cc3ccccc3)CC3CCCO3)cc2c1 (stereo unspecified) 13%
CCOC(=O)c1[nH]c2c(c1C)C(=O)CC(c1ccc(N(C)C)cc1)C2 (stereo unspecified) 36.2%
Cc1nn(C)c(Oc2ccccc2)c1[N+](=O)[O-] 29.1%
CN1CCN(CC(=O)C23CC4CC(CC(C4)C2)C3)CC1 5.7%
CN(Cc1ccccc1)Cc1ccccc1F -5%
Nc1nonc1-c1nc2ccccc2n1CCC(=O)O 13.6%
CC(=O)c1cc2c(cc1NC(=O)CN1CCCCCC1)OCO2 0.4%
COc1ccc(C(C#N)Nc2ccccc2C)cc1 (stereo unspecified) 4.4%
COc1ccccc1-c1c(C)nn2c(C)c(C(C)=O)cnc12 3.7%
O=S1(=O)CC(NCc2ccccc2)C(Nc2ccc(Cl)cc2)C1 (stereo unspecified) 27.4%
CSc1ccc(C#N)cc1NC(=O)c1ccc(Cl)cc1 6.3%
CCOC(=O)N1CCC(NC(=O)COc2cc(=O)n(C)c3ccccc23)CC1 -30.2%
Cc1cccc(C)c1NC(=O)N1CC=C(n2c(=O)[nH]c3ccccc32)CC1 -1%
Cc1csc(OCC(=O)Nc2ccc(C)c(C)c2)n1 4.4%
Fc1ccccc1CCNc1nnnn1-c1ccccc1 31.4%
CNC(=O)c1nnn(-c2ccccc2)c1C(=O)NC -7.1%
CC(C)OC(=O)C(C#N)c1nc2ccccc2nc1N1CCN(Cc2ccc3c(c2)OCO3)CC1 (stereo unspecified) 16.9%
Cc1ccc(S(=O)(=O)N2C3C=CC(C3)C2C(=O)O)cc1 (stereo unspecified) -4.8%
Cc1ccccc1-n1nc(C)c2cc(C(=O)NC3CC3)sc21 37.1%
Cn1c(N)c(C(=O)COC(=O)C23CC4CC(CC(C4)C2)C3)c(=O)n(C)c1=O 29.6%
O=C(Nc1ccc(-c2nnc(-c3ccccc3)o2)cc1)C1CCCO1 (stereo unspecified) -11.1%
COc1ccc(NC(=O)Nc2ccc3nsnc3c2)cc1 23.7%
C=CCn1c(SCc2csc(C)n2)nc2scc(-c3ccc(C)o3)c2c1=O 48%
Cc1nc2ccccc2cc1OCc1ccc(F)cc1 47.1%
CCCNC(=O)NCc1ccc(N2CCCC2=O)cc1 17.2%
Cc1ccsc1/C=C1\SC(N2CCOCC2)=NC1=O -18%
Cc1ccc(S(=O)(=O)NCc2csc(C)n2)c(C)c1 9.2%
CCOc1ccc(NC(=O)CCS(=O)(=O)c2cccc3nsnc23)cc1 33.7%
CCn1c(CSc2ncccn2)nnc1SCC(=O)N1c2ccccc2CC1C (stereo unspecified) -1.7%
O=C(NCc1cn2ccsc2n1)Nc1cccc(Cl)c1 -17.8%
O=C(Cc1cccs1)N1CCCC(c2nc(-c3ccc(S(=O)(=O)N4CCCC4)cc3)no2)C1 (stereo unspecified) 47.8%
O=C(CN(CC1CCCO1)C(=O)CNS(=O)(=O)c1ccccc1)NCc1ccccc1 (stereo unspecified) 2.4%
COc1ccc(C(=O)n2nc(-c3ccc(Cl)cc3)nc2N)cc1OC -12.4%
O=C1CC2(CCCCC2)Oc2ccc(OCC(=O)N3CCOCC3)cc21 2.2%
O=C(O)C1CC=CCC1C(=O)NCCc1ccccc1 (stereo unspecified) -21.1%
CCOc1cc(-c2cc(-c3ccc(OC)cc3)nc(N)c2C#N)ccc1O 47.2%
COc1ccccc1NC1=NC(c2ccc(Cl)cc2)N=C(N)N1 (stereo unspecified) -7.5%
Cc1nc(-c2ccccc2)sc1-c1nc(-c2ccccc2)ncc1S(=O)(=O)c1ccccc1 37.8%
